Data: PubChem BioAssay AID1159580 (chemical genetic matrix, 2015)
About 2,000 (36%) of roughly 5,500 compounds were called active. Not shown: some 18% with an inconclusive outcome. The list shows a part of the results. Unmarked numbers belong to inactive results. No stated cut-off is given here; in the data, active means normalized growth mostly below about 0.91 (no sharp cut-off); inconclusive means no clear call, values can overlap the other calls; inactive means mostly above about 0.92.

Experiment: chemical genetic growth profiling, strain panel (AID 1159580);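 further: tested at 20 µM; growth read once vehicle control cultures reached saturation at 30 °C; 1 = growth at the plate median or of vehicle wells; lower values mean less growth of the strain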
Details: S. cerevisiae deletion strains, growth OD

Cc1cc(C(=O)N(c2ccccc2)C(C)C2CC2)c(Cl)cc1Cl (stereo unspecified)
normalized growth (locus YAR019C, strain CDC15, active compounds read low): 0.987
normalized growth (locus YBL105C, strain PKC1, active compounds read low): 0.984
normalized growth (locus YBR135W, strain CKS1, active compounds read low): 0.984
normalized growth (locus YBR136W, strain MEC1, active compounds read low): 0.987
normalized growth (locus YBR160W, strain CDC28, active compounds read low): 0.991
normalized growth (locus YDL017W, strain CDC7, active compounds read low): 0.978
normalized growth (locus YDL028C, strain MPS1, active compounds read low): 0.982
normalized growth (locus YDL101C, strain DUN1, active compounds read low): 0.98
normalized growth (locus YDL108W, strain KIN28, active compounds read low): 0.978
normalized growth (locus YDL132W, strain cdc53, active compounds read low): 0.973
normalized growth (locus YDL214C, strain PRR2, active compounds read low): 0.955
normalized growth (locus YDR052C, strain DBF4, active compounds read low): 0.985
normalized growth (locus YDR054C, strain cdc34, active compounds read low): 0.966
normalized growth (locus YDR226W, strain ADK1, active compounds read low): 0.971
normalized growth (locus YDR477W, strain SNF1, active compounds read low): 0.942
normalized growth (locus YER123W, strain YCK3, active compounds read low): 0.943
normalized growth (locus YER133W, strain GLC7, active compounds read low): 0.938
normalized growth (locus YFL009W, strain cdc4, active compounds read low): 0.973
normalized growth (locus YFL029C, strain CAK1, active compounds read low): 0.984
normalized growth (locus YFR003C, strain YPI1, active compounds read low): 0.979
normalized growth (locus YFR019W, strain FAB1, active compounds read low): 0.968
normalized growth (locus YFR028C, strain CDC14, active compounds read low): 0.979
normalized growth (locus YGR040W, strain KSS1, active compounds read low): 0.944
normalized growth (locus YGR052W, strain FMP48, active compounds read low): 0.949
normalized growth (locus YGR092W, strain DBF2, active compounds read low): 0.989
normalized growth (locus YHR030C, strain SLT2, active compounds read low): 0.8 (active)
normalized growth (locus YHR079C, strain IRE1, active compounds read low): 0.97
normalized growth (locus YHR082C, strain KSP1, active compounds read low): 0.99
normalized growth (locus YHR205W, strain SCH9, active compounds read low): 0.985
normalized growth (locus YIL147C, strain SLN1, active compounds read low): 0.983
normalized growth (locus YJL095W, strain BCK1, active compounds read low): 0.939
normalized growth (locus YJL128C, strain PBS2, active compounds read low): 0.92
normalized growth (locus YJL157C, strain FAR1, active compounds read low): 0.957
normalized growth (locus YJR016C, strain ILV3, active compounds read low): 0.976
normalized growth (locus YJR066W, strain TOR1 (second series), active compounds read low): 0.921
normalized growth (locus YJR066W, strain TOR1, active compounds read low): 1.03
normalized growth (locus YKL048C, strain ELM1, active compounds read low): 0.966
normalized growth (locus YKL067W, strain YNK1, active compounds read low): 0.955
normalized growth (locus YKL101W, strain HSL1, active compounds read low): 0.953
normalized growth (locus YKL193C, strain SDS22, active compounds read low): 0.977
normalized growth (locus YKL203C, strain TOR2, active compounds read low): 1.01
normalized growth (locus YLR113W, strain HOG1, active compounds read low): 0.808 (active)
normalized growth (locus YLR133W, strain CKI1, active compounds read low): 0.965
normalized growth (locus YLR403W, strain SFP1, active compounds read low): 0.993
normalized growth (locus YML070W, strain DAK1, active compounds read low): 0.925
normalized growth (locus YMR001C, strain CDC5, active compounds read low): 0.982
normalized growth (locus YMR205C, strain PFK2 (second series), active compounds read low): 0.958
normalized growth (locus YMR277W, strain FCP1, active compounds read low): 0.972
normalized growth (locus YNL006W, strain LST8, active compounds read low): 0.989
normalized growth (locus YNL020C, strain ARK1, active compounds read low): 0.95
normalized growth (locus YNL161W, strain CBK1, active compounds read low): 0.979
normalized growth (locus YNL183C, strain NPR1, active compounds read low): 1.02
normalized growth (locus YNL207W, strain RIO2, active compounds read low): 0.978
normalized growth (locus YNL222W, strain SSU72, active compounds read low): 0.988
normalized growth (locus YNL307C, strain MCK1 (second series), active compounds read low): 0.941
normalized growth (locus YOL078W, strain AVO1, active compounds read low): 0.98
normalized growth (locus YOL136C, strain PFK27, active compounds read low): 0.936
normalized growth (locus YOR061W, strain CKA2, active compounds read low): 0.958
normalized growth (locus YOR119C, strain RIO1, active compounds read low): 1.02
normalized growth (locus YOR231W, strain MKK1, active compounds read low): 0.95
normalized growth (locus YOR329C, strain SCD5, active compounds read low): 0.984
normalized growth (locus YPL031C, strain PHO85, active compounds read low): 0.939
normalized growth (locus YPL153C, strain RAD53, active compounds read low): 0.921
normalized growth (locus YPL204W, strain HRR25, active compounds read low): 0.918
normalized growth (locus YPL209C, strain IPL1, active compounds read low): 0.985
normalized growth (locus YPL256C, strain CLN2, active compounds read low): 0.848 (active)
normalized growth (locus YPR025C, strain CCL1, active compounds read low): 0.991
normalized growth (locus YPR106W, strain ISR1, active compounds read low): 0.982
normalized growth (locus YPR111W, strain DBF20, active compounds read low): 0.97
normalized growth (strain NNK1, active compounds read low): 0.976
normalized growth (strain TSCII, active compounds read low): 0.983
